# Where two headings read alike, the source gives them in different places.
# Assays:
# Design in all cases: species or system human, MV4-11 + K-562 + COLO205 + SK-N-BE2 + OVCAR-8
# RIPK2 = settings: read-out: apparent Kd, n = 1
# AXL = settings: read-out: apparent Kd, n = 1
# CSK = settings: read-out: apparent Kd, n = 1
# EPHA1 = settings: read-out: apparent Kd, n = 1
# EPHB3 = settings: read-out: apparent Kd, n = 1
# LYN = settings: read-out: apparent Kd, n = 1
# MTOR = settings: read-out: apparent Kd, n = 1
# PIK3CG = settings: read-out: apparent Kd, n = 1
# ULK1 = settings: read-out: apparent Kd, n = 1
# ROCK1 = settings: read-out: apparent Kd, n = 1
# PRKG1 = settings: read-out: apparent Kd, n = 1
# CDC42BPG = settings: read-out: apparent Kd, compound concentrations: 100 nM and 1000 nM (sheet 'Samples'), n = 1
# PDGFRB = settings: read-out: apparent Kd, compound concentrations: 100 nM and 1000 nM (sheet 'Samples'), n = 1
# CDK2 = settings: read-out: apparent Kd, compound concentrations: 100 nM and 1000 nM (sheet 'Samples'), n = 1
# CDK5 = settings: read-out: apparent Kd, compound concentrations: 100 nM and 1000 nM (sheet 'Samples'), n = 1
# CDC42BPA = settings: read-out: apparent Kd, compound concentrations: 100 nM and 1000 nM (sheet 'Samples'), n = 1
# TGFBR2 = settings: read-out: apparent Kd; compound concentrations:100 nM and 1000 nM (sheet 'Samples'); n = 1
# CDK9 = settings: read-out: apparent Kd; compound concentrations: 100 nM and 1000 nM (sheet 'Samples'), CATDS: 4.3233319898636102E-2; n = 1
# ICK = settings: read-out: apparent Kd; compound concentrations: 100 nM and 1000 nM (sheet 'Samples'), CATDS: 7.2296176142385704E-2; n = 1
# [1] = compound concentrations:100 nM and 1000 nM (sheet 'Samples')
structure (smiles),measurement,setting,value
Fc1ccc(-c2c(-c3ccncc3)[nH]c3cccnc23)cc1 [RO1153853-000],potency estimated from few doses,"RIPK2; compound concentrations: 100 nM and 1000 nM (sheet 'Samples'), CATDS: 7.5197956220231496E-2",498 nM
CN1C[C@@H]2Cn3c(c(C4=C(c5cn(C)c6ccccc56)C(=O)NC4=O)c4ccccc43)C[C@H]2C1.Cl [RO0320234-001],potency estimated from few doses,AXL; [1],1340 nM
same,potency estimated from few doses,CSK; [1],552 nM
same,potency estimated from few doses,EPHA1; [1],368 nM
same,potency estimated from few doses,EPHB3; [1],1030 nM
same,potency estimated from few doses,LYN; [1],158 nM
same,potency estimated from few doses,MTOR; [1],186 nM
same,potency estimated from few doses,PIK3CG; [1],1400 nM
same,potency estimated from few doses,RIPK2; [1],407 nM
same,potency estimated from few doses,ULK1; [1],768 nM
Cl.Cl.NCC(C(=O)Nc1cc(Br)c(-c2ccnc3[nH]ccc23)s1)c1ccccc1.NCC(C(=O)Nc1cc(Br)c(-c2ccnc3[nH]ccc23)s1)c1ccccc1 (centres unmarked) [GSK1269851A],potency estimated from few doses,AXL; [1],1610 nM
same,potency estimated from few doses,CSK; [1],674 nM
same,potency estimated from few doses,EPHA1; [1],516 nM
same,potency estimated from few doses,EPHB3; [1],1180 nM
same,potency estimated from few doses,LYN; [1],586 nM
same,potency estimated from few doses,ROCK1; [1],894 nM
same,potency estimated from few doses,ULK1; [1],705 nM
Clc1cc(Cl)cc(Nc2ccnc(Nc3cc(Cl)cc(Cl)c3)n2)c1 [GSK175726A],potency estimated from few doses,"AXL; compound concentrations: 100 nM and 1000 nM (sheet 'Samples'), CATDS: 8.4752300032334103E-3",1710 nM
same,potency estimated from few doses,"CSK; compound concentrations: 100 nM and 1000 nM (sheet 'Samples'), CATDS: 1.17668577174877E-2",462 nM
same,potency estimated from few doses,"EPHA1; compound concentrations: 100 nM and 1000 nM (sheet 'Samples'), CATDS: 1.41379738320296E-2",280 nM
same,potency estimated from few doses,"EPHB3; compound concentrations: 100 nM and 1000 nM (sheet 'Samples'), CATDS: 8.8361902766531698E-3",1370 nM
same,potency estimated from few doses,"LYN; compound concentrations: 100 nM and 1000 nM (sheet 'Samples'), CATDS: 1.7701594212269099E-2",169 nM
same,potency estimated from few doses,"MTOR; compound concentrations: 100 nM and 1000 nM (sheet 'Samples'), CATDS: 1.7554405068834999E-2",172 nM
same,potency estimated from few doses,"RIPK2; compound concentrations: 100 nM and 1000 nM (sheet 'Samples'), CATDS: 1.18071418274956E-2",457 nM
same,potency estimated from few doses,"ULK1; compound concentrations: 100 nM and 1000 nM (sheet 'Samples'), CATDS: 8.5136949732422407E-3",1670 nM
CCn1c(-c2nonc2N)nc2c(C#CC(C)(C)O)nc(OCCN)cc21.CCn1c(-c2nonc2N)nc2c(C#CC(C)(C)O)nc(OCCN)cc21.Cl.Cl [GSK902056A],potency estimated from few doses,PRKG1; [1],1230 nM
Cl.ON=C1CCc2cc(-c3nc(C4CCNCC4)[nH]c3-c3ccncc3)ccc21 [SB-614067-R],potency estimated from few doses,RIPK2; [1],320 nM
CCn1c(-c2nonc2N)nc2c(-c3ccccc3)ncc(OCCCN)c21.CCn1c(-c2nonc2N)nc2c(-c3ccccc3)ncc(OCCCN)c21.O=C(O)C(F)(F)F.O=C(O)C(F)(F)F [GSK260205A],potency estimated from few doses,CDC42BPG; CATDS: 6.3279699360334701E-2,187 nM
same,potency estimated from few doses,PDGFRB; CATDS: 3.4568718881872497E-2,808 nM
CCOC(=O)N1CCC(n2cnc(-c3ccc(F)cc3)c2-c2ccnc(N)n2)CC1 [SB-219952],potency estimated from few doses,"AXL; compound concentrations: 100 nM and 1000 nM (sheet 'Samples'), CATDS: 1.0061198930866599E-2",853 nM
same,potency estimated from few doses,"CSK; compound concentrations: 100 nM and 1000 nM (sheet 'Samples'), CATDS: 1.06273677269496E-2",745 nM
same,potency estimated from few doses,"EPHA1; compound concentrations: 100 nM and 1000 nM (sheet 'Samples'), CATDS: 1.16401500305403E-2",603 nM
same,potency estimated from few doses,"EPHB3; compound concentrations: 100 nM and 1000 nM (sheet 'Samples'), CATDS: 9.5797280308489805E-3",971 nM
same,potency estimated from few doses,"RIPK2; compound concentrations: 100 nM and 1000 nM (sheet 'Samples'), CATDS: 1.44232329790909E-2",387 nM
same,potency estimated from few doses,"ULK1; compound concentrations: 100 nM and 1000 nM (sheet 'Samples'), CATDS: 8.7591953148760202E-3",1260 nM
COc1ccc(Nc2ncc(C#N)c(Nc3ccccc3C(N)=O)n2)cc1N1CCN(C)CC1.Cl [GSK1558669A],potency estimated from few doses,CDK2; CATDS: 7.0892729990410901E-3,671 nM
same,potency estimated from few doses,CDK5; CATDS: 1.3495473564992901E-2,85 nM
same,potency estimated from few doses,"LYN; compound concentrations: 100 nM and 1000 nM (sheet 'Samples'), CATDS: 6.9772111779179699E-3",724 nM
same,potency estimated from few doses,PDGFRB; CATDS: 6.5181238774795402E-3,1030 nM
same,potency estimated from few doses,"ULK1; compound concentrations: 100 nM and 1000 nM (sheet 'Samples'), CATDS: 1.40188360119969E-2",77.8 nM
CN(c1ccc(NC(=O)Nc2cccc(Cl)c2)cc1)c1ccnc(N)n1.Cl [GW830707A],potency estimated from few doses,CDC42BPA; CATDS: 1.08451954536147E-2,1270 nM
same,potency estimated from few doses,CDC42BPG; CATDS: 2.2022337119778398E-2,40.9 nM
same,potency estimated from few doses,"MTOR; compound concentrations: 100 nM and 1000 nM (sheet 'Samples'), CATDS: 2.8595787466671799E-2",22.6 nM
same,potency estimated from few doses,"PRKG1; compound concentrations: 100 nM and 1000 nM (sheet 'Samples'), CATDS: 9.7555331639362503E-2",3.28 nM
same,potency estimated from few doses,"ROCK1; compound concentrations: 100 nM and 1000 nM (sheet 'Samples'), CATDS: 3.6596827517009503E-2",14.2 nM
Cl.NCc1ccc(-c2nc(-c3ccc(Cl)c(O)c3)c(-c3ccncc3)[nH]2)cc1 [SB-476429-A],potency estimated from few doses,RIPK2; [1],22.7 nM
same,potency estimated from few doses,TGFBR2,1200 nM
O=C1NC(=O)/C(=C/c2ccc3ncccc3c2)S1 [RO4603632-000],potency estimated from few doses,"PIK3CG; compound concentrations: 100 nM and 1000 nM (sheet 'Samples'), CATDS: 0.208226533332634",948 nM
CONC1=NC(=O)/C(=C/c2ccc3ncccc3c2)S1 [RO4613269-000],potency estimated from few doses,"PIK3CG; compound concentrations: 100 nM and 1000 nM (sheet 'Samples'), CATDS: 0.172527207279461",606 nM
Cc1cccc(Nc2nc(N[C@H]3CCNC3)ncc2C(N)=O)c1.Cl [GSK2197149A],potency estimated from few doses,MTOR; [1],532 nM
same,potency estimated from few doses,PIK3CG; [1],819 nM
same,potency estimated from few doses,TGFBR2,1870 nM
O=C(O)C(F)(F)F.O=c1[nH]ccc2nc(N[C@@H]3CCNC3)nc(Nc3ccc4c(c3)S(=O)(=O)CC4)c12 [GSK2181306A],potency estimated from few doses,CDK2; CATDS: 1.3422730745161799E-2,398 nM
same,potency estimated from few doses,CDK5; CATDS: 1.15516504850929E-2,571 nM
same,potency estimated from few doses,PDGFRB; CATDS: 8.63750114385467E-3,1400 nM
same,potency estimated from few doses,"PIK3CG; compound concentrations: 100 nM and 1000 nM (sheet 'Samples'), CATDS: 1.1005849922452E-2",648 nM
same,potency estimated from few doses,"ROCK1; compound concentrations: 100 nM and 1000 nM (sheet 'Samples'), CATDS: 8.6334191105918393E-3",1410 nM
same,potency estimated from few doses,"ULK1; compound concentrations: 100 nM and 1000 nM (sheet 'Samples'), CATDS: 1.11724420901094E-2",623 nM
COc1cc(Nc2nccc(-c3cnn4ncccc34)n2)cc(OC)c1 [GW801372X],potency estimated from few doses,CDC42BPA; CATDS: 2.2465917361224799E-2,786 nM
same,potency estimated from few doses,CDK9,142 nM
same,potency estimated from few doses,ICK,49.6 nM
same,potency estimated from few doses,PDGFRB; CATDS: 1.5756503418678101E-2,3520 nM
